Compound activity: PubChem BioAssay, National Center for Advancing Translational Sciences (NCATS)
The list is not random: actives were taken first. Their share in the collection is about 21%.
DT40 TDP1 no CPT: qHTS for Inhibitors of human tyrosyl-DNA phosphodiesterase 1 (TDP1): qHTS in cells in absence of CPT | hit rate 15% among 420,000 | DT40 Tdp1-/- hTDP1 cells, no CPT, ATP luminescence, 48 h | Potency, µM (highest dose often 46.2 µM), for inactives: at the highest dose activity change, negative = growth inhibition, usual class: inhibitors; also: potency is read from the fitted curve at half-maximal effect; % is scaled to controls: 0 for no effect and ±100 for the full control effect; nearly all actives have a fitted effect of over 55% in size
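Chicken DT40 Tdp1-/- cells complemented with human TDP1, screened without camptothecin (DMSO vehicle only), 400 cells/well. Compounds pin-transferred, cells incubated at 37 °C for at least 48 hr. Growth read as ATP-dependent luminescence (CellTiter-Glo, 30 min at RT).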
IL-1B inflam inh: qHTS for Inhibitors of Inflammasome Signaling: IL-1-beta AlphaLISA Primary Screen; activity change, % at 57.5 µM; THP-1 LPS/ATP IL-1B secretion, AlphaLISA, 16 h; hits give low values; hit rate 4.7% among 360,000; AID 743279, 2014; in the data active = activity change below about -50%; inconclusive = mostly about -30% to -49%; also: % is scaled to controls: 0 for no effect and ±100 for the full control effect
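Secreted IL-1B measured by AlphaLISA bead assay after 16 h compound exposure of THP-1 cells; compounds (final up to 57.5 uM) added 1 h before LPS (250 ng/mL) and ATP (1.25 mM) stimulation; lower signal means less secretion.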
DRD3 agonist: qHTS of D3 Dopamine Receptor Agonist: qHTS; D3R DiscoveRx beta-arrestin cells, luminescence, 90 min; max activation, %; hit rate 0.58% among 410,000; D(3) dopamine receptor (Homo sapiens), P35462; AID 652048, 2013; in the data active = max activation above about 30%; also: 0% is about no effect
Target sequence (P35462 whole entry, looked up): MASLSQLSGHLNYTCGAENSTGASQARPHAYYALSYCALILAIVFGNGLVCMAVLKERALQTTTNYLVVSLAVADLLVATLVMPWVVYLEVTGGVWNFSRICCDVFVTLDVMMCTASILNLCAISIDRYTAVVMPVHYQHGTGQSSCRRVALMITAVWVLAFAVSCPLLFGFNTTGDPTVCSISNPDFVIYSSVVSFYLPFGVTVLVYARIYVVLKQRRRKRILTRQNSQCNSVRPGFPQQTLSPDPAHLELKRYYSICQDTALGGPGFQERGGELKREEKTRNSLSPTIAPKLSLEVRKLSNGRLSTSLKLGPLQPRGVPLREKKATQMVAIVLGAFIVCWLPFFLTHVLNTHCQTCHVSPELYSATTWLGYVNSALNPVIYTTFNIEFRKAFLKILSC
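Cells at 1500/well, incubated overnight, then treated with pinned compounds (dopamine as control) for 90 min at 37 degrees C. DiscoveRx reagent added for 30 - 60 minutes at room temperature; luminescence read.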
ClpP mod: qHTS Assay for Activators of ClpP. purified B. subtilis ClpP, FRET peptide cleavage, 20 min. Potency, µM (top dose mostly 57.5 µM), for the others: top-dose activity change, negative = active. hit rate 1.9% among 340,000. AID 651965, 2013; active = well fitted falling curve with a large enough effect; inconclusive = small, poorly fitted or top-dose-only effect; inactive = no such curve, though single readings can be large or run the other way; also: potency is read from the fitted curve at half-maximal effect; the source files actives as falling curves though it sought activators and does not explain the sign; nearly all actives have a fitted effect of over 65% in size
Target sequence (P80244 whole entry, looked up): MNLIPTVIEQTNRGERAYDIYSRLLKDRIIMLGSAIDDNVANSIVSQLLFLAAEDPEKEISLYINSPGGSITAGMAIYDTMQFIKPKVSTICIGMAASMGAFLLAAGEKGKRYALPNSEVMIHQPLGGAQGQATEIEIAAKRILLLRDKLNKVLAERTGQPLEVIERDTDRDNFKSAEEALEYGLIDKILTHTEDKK
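ClpP 10 microg/mL final, pH 8 Tris/KCl buffer with BSA, glycerol, Tween-20; compound pinned in; FRET-FV substrate; RT 20 min; Ex320/Em430; ΔFRET vs ADEP 5.8 microM, DMSO, no enzyme.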
D3 antag: qHTS of D3 Dopamine Receptor Antagonist: qHTS | D(3) dopamine receptor (Homo sapiens), P35462 | D3R cells, DiscoveRx beta-arrestin luminescence, antagonist mode; hits give low values | max response, negative = inhibition, % | hit rate 2.5% among 360,000 | AID 652054, 2013; in the data active = max response below about -50%; inconclusive = no clear call, values can overlap the other calls; also: % is scaled to controls: 0 for no effect and ±100 for the full control effect
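Cells expressing the human receptor were seeded at 1500 cells/well, incubated overnight at 37 degrees C in 5% CO2, then exposed to library compounds with dopamine controls for 90 minutes at 37 degrees C before luminescent detection.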
TDP1 cell CPT: qHTS for Inhibitors of human tyrosyl-DNA phosphodiesterase 1 (TDP1): qHTS in cells in presence of CPT; hit rate 12% among 420,000; chicken DT40 Tdp1-/-;hTDP1 cells + 20 nM CPT, ATP luminescence, 48 h; Potency, µM (titrated, usually from 46.2 µM), for the others: top-dose activity change, negative = growth inhibition, most hits filed as inhibitors; also: potency is read from the fitted curve at half-maximal effect; % is scaled to controls: 0 for no effect and ±100 for the full control effect; nearly all actives have a fitted effect of over 55% in size
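Chicken DT40 Tdp1-/- cells stably complemented with human TDP1 were seeded at 400 cells/well in medium containing 20 nM camptothecin, exposed to pin-transferred compounds, and grown at 37 °C for at least 48 hr. Viability was read as ATP luminescence.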
Numbers without * were called inactive; ? = inconclusive; . = no result given. Unless noted, calls follow the shape of the dose curve; as a rule, active = well fitted inhibition curve with a large enough effect; inconclusive = small, poorly fitted or top-dose-only effect; inactive = flat fitted curve, though single readings scatter.

SMILES	DT40 TDP1 no CPT	IL-1B inflam inh	DRD3 agonist	ClpP mod	D3 antag	TDP1 cell CPT
O=C(O)Cn1cc(/C=C/[N+](=O)[O-])c2ccccc21	-9%	-11	2	.	-2	-1%
CCC/C(O)=C1\C(=O)CC(c2ccccc2)CC1=NCCc1c(C)[nH]c2ccc(C)cc12 (stereo not drawn)	?	7	-10	-8%	-16	18µM*
CCN(CC)CCn1c2c(c(SCC(=O)Nc3nc4ccc(C)cc4s3)nc1=O)CCC2	5.8µM*	6	-4	4%	26	6.5µM*
COc1cc(CN2CCNC(=O)C2CC(=O)N(C)Cc2ncc[nH]2)cc(OC)c1 (stereo not drawn)	-4%	5	-8	.	4	19%
Cc1ccc(NCC(=O)N/N=C\c2ccc([N+](=O)[O-])o2)cc1	18µM*	-64*	3	-2%	15	13µM*
CCc1c(C)sc2c1CCN(C(=O)Nc1cc(C)cc(C)c1)C2c1ccccc1 (stereo not drawn)	8.2µM*	.	9	-2%	.	3.7µM*
Cc1cc(C)c(S(=O)(=O)NCc2ccncc2)c(C)c1	7.3µM*	14	0	2%	47	7.3µM*
O=C(C1CCCN(S(=O)(=O)c2cccc3nsnc23)C1)N1CCN(c2ccccc2)CC1 (stereo not drawn)	21µM*	.	0	-3%	.	16µM*
Nc1cc2sc(-c3ccc(C(=O)O)cc3)nc2cc1Cl	?	10	9	4.5µM*	4	8.2µM*
CC(C)C[C@H]1CN(CCCC[C@@H]2CNC(=O)C(=O)N2Cc2ccccc2)C(=O)C(=O)N1CC1CCCCC1	-1%	5	-12	0%	-22	-1%
C=CCNC(=O)Nc1ccc(Br)cc1Cl	?	-2	1	1%	29	-28%
CC(C)Sc1nc(-c2cccs2)nc2cc(Cl)ccc12	-5%	44	6	-3%	11	-18%
S=C(Nc1ccc(Cl)cc1Cl)NC1CCCCC1	?	-17	-4	-1%	-22	?
CN(C)C(=O)CCc1ccc2c3c([nH]c2c1)[C@]1(C)[C@@H](C(=O)N2CCOCC2)C[C@H](CC(=O)NCc2cccc(C(F)(F)F)c2)C(=O)N1CC3	?	-13	-9	0%	4	16µM*
Cc1cnc(NC(=O)C2COc3ccccc3O2)s1 (stereo not drawn)	?	5	-1	-10%	16	21µM*
O=C(Nc1cccc(C(F)(F)F)c1)c1cccnc1NCCO	5%	31	-4	.	-1	-7%
CCc1ccc2[nH]c(=O)c(CN(CCCO)C(=O)NCc3ccccc3)cc2c1	?	31	0	?	7	-19%
COCc1cc(C)nc2sc3c(c12)NC(c1ccccc1C(=O)O)N(c1ccc(OC)cc1)C3=O (stereo not drawn)	-29%	.	-11	-4%	.	?
Cn1c(=O)c(Cc2ccccc2)c(O)c2ccccc21	-15%	-9	-5	25µM*	-4	?
COc1cccc(-c2nc(C(=O)NCCCN3CCOCC3)cc3c2[nH]c2ccccc23)c1	8.2µM*	-64*	-23	5%	35	9.2µM*
CN1CCN(c2cc(-c3ccc4ccccc4c3)nc3ccnn23)CC1	?	-18	-7	5%	-2	23µM*
CCn1c(SCC(=O)NCc2ccco2)nc2c1c(=O)n(C)c(=O)n2C	-1%	9	11	0%	12	-5%
O=C(NNC(=O)c1ccc([N+](=O)[O-])o1)c1ccccc1	?	-15	-26	1%	-10	?
CCCCNc1c(-c2ccc(-c3cccc(Cl)c3)cc2)nc2ccc(Cl)cn12	?	-7	3	-3%	29	?
CCn1nc(C)c(CN2CCc3c([nH]c4ccccc34)C2c2ccc(F)c(OC)c2)c1C (stereo not drawn)	12µM*	-15	-9	.	-19	29µM*
SMILES	DT40 TDP1 no CPT	IL-1B inflam inh	DRD3 agonist	ClpP mod	D3 antag	TDP1 cell CPT
N#Cc1cccnc1N1CCN(C(=O)c2ccc3c(c2)S(=O)(=O)c2ccccc2C3=O)CC1	?	?	-6	-8%	-1	26µM*
COc1ccccc1OCC(=O)N(Cc1ccc(N(C)C)cc1)CC1CCCO1 (stereo not drawn)	15µM*	.	0	0%	.	23µM*
O=C(Nc1ccc(F)cc1Cl)C1Cc2ccccc2N1C(=O)c1ccccc1 (stereo not drawn)	-22%	.	-1	-1%	.	-5%
CCN1C(=O)c2cccc3c(S(=O)(=O)N(C(=O)c4ccncc4)c4ccc(OC)cc4)ccc1c23	?	56	10	?	13	?
CC(C)(C)n1nnnc1C(c1cc2ccccc2o1)N1CCN(C(=O)OCc2ccccc2)CC1 (stereo not drawn)	18µM*	-21	-10	-13%	-63*	?
CCOC(=O)N1CCN(CC(O)c2ccc3c(c2)CCN3)CC1 (stereo not drawn)	0%	3	-1	-5%	-4	-20%
CC12CCC(=O)C=C1CCC1C2CCC2(C)C1CC1C3C(=O)N(Cc4ccccc4)C(=O)C3CC(=O)C12 (stereo not drawn)	26µM*	-13	-15	.	-26	23µM*
CC(C)N1CSC(=S)N(Cc2ccccc2)C1	4.1µM*	-99*	5	1%	-17	4.1µM*
CCCN1C2CCCC1CC(NC(=O)c1cc(OC)cc(OC)c1)C2 (stereo not drawn)	3%	-4	1	-11%	1	3%
O=Cc1cccc(OC(=O)Nc2ccccc2)c1	?	.	-8	.	-11	8%
O=C(Nc1nc(-c2ccc(Cl)s2)cs1)c1ccccc1	?	-5	-8	?	-18	?
C[C@@]12C(=O)Nc3ccc(Cl)cc3C(=O)N1[C@H]1c3cc(Br)ccc3OC[C@@H]1[C@@H]2c1ccccc1	?	-28	0	-9%	4	23µM*
O=C(c1ccco1)N1CCN(Cc2cn[nH]c2-c2cccc3ccccc23)CC1	23µM*	-16	-8	2%	2	?
Cc1cccn2c(=O)c3cc(C(=O)NCC4CCCO4)c(=N)n(CCc4ccccc4)c3nc12 (stereo not drawn)	-83%	35	-14	.	-8	16µM*
O=C(Nc1ccc(Br)cc1)Nc1ccccc1Cl	10µM*	?	2	-1%	34	15µM*
